Nrf2 block = blocks Nrf2 signaling; A549 ARE-Fluc reporter, luciferase luminescence, 18-24 h; Potency, µM (doses to about 46 µM), for inactives: at the highest dose activity change, negative = inhibition, hits mostly inhibitors; 360,000 tested, 2.1% active; note: potency is the fitted concentration of half-maximal effect; nearly all actives have a fitted effect of over 60% in size
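Nrf2 function is reported as luminescence of an ARE-controlled luciferase in A549 cells. Compounds were tested at several concentrations, and a CellTiter-Fluor read on the same wells flagged cytotoxicity.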
A549 tox = counter-screen for Nrf2 inhibitors: cytotoxicity in A549 cells | A549 ARE-Fluc cells, CellTiter-Fluor viability, 18-24 h | Potency, µM (doses to about 46 µM), without a hit: top-dose activity change, negative = cytotoxicity, usual class: inhibitors | 390,000 tested, 0.16% active | AID 504648; note: potency is the fitted concentration of half-maximal effect
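Cytotoxicity counterscreen: CellTiter-Fluor fluorescence was measured in A549 ARE_Fluc cells after 18-24 h of compound exposure in a concentration series. The subsequent BugLite luminescent read reports ARE-luciferase activity.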
KB-3-1 cytotox = KB-3-1 parental cell cytotoxicity; KB-3-1 viability, CellTiter-Glo ATP luminescence, 72 h; Potency, µM (highest dose often 46.1 µM), most hits filed as cytotoxic; 400,000 tested, 1.4% active; AID 1347075; note: potency is the fitted concentration of half-maximal effect; nearly all actives have a fitted effect of over 60% in size
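KB-3-1 cells, DMEM (no phenol red) + 10% FBS; compound by pin transfer, 72 h, 37 °C. Readout: CellTiter-Glo luminescence after 10 min. Data normalized, curve-fitted.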
PI4K2A inh = PI4K2A (human) kinase inhibition; Q9BTU6; purified PI4K2A, ADP-Glo luminescence, 1 h; hits give low values; activity change, negative = inhibition, % at 76.9 µM; 420,000 tested, 0.13% active; AID 1346378; in the data active = activity change below about -50%; inconclusive = mostly about -30% to -49%;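 note: -100% = wells without enzyme as full effect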
Target sequence (Q9BTU6 whole entry, looked up): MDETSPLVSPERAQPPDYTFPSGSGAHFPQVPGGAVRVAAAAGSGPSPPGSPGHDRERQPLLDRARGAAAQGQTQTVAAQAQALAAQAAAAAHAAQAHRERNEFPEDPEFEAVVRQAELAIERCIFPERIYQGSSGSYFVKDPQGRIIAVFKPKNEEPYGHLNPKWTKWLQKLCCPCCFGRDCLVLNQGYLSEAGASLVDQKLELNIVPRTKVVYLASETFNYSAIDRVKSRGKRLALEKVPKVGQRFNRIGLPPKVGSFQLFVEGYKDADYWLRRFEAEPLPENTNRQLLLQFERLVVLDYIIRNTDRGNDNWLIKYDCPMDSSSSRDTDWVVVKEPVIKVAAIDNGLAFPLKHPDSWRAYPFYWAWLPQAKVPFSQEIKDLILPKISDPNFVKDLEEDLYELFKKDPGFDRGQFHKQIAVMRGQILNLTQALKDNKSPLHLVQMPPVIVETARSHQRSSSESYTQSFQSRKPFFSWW
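ADP-Glo luminescence measured ADP generated by PI4K2A enzyme (4 ug/mL before mixing) with 1.2 mM PI substrate (pre-mix) and 300 microM ATP (pre-mix). Tris pH7.5 buffer with MgCl2, Triton X-100; 1 h reaction at ambient temperature.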
Giardia killer = kills Giardia lamblia; activity change, % at 7.66 µM, hits read low; 340,000 tested, 0.15% active; AID 540267; Giardia lamblia trophozoite viability; in the data active = activity change below about -80%; inconclusive = between about -30% and that limit;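 note: parasites exposed to compound for two days anaerobically before the ATP read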
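Trophozoites 100 cells/well + cpd; 48 hrs, 37 deg C, anaerobic. ATPLite 1-Step added, 15-30 min RT, luminescence read (ATP-based viability).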
KB-V1 cytotox = KB-V1 MDR subline cytotoxicity; KB-V1 MDR cells viability, CellTiter-Glo, 72 h; Potency, µM (doses to about 46.1 µM), usual class: cytotoxic; 400,000 tested, 3.4% active; note: potency is the fitted concentration of half-maximal effect; nearly all actives have a fitted effect of over 60% in size
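Luminescent ATP read-out (CellTiter-Glo, 10 min) measures survival of drug-selected KB-V1 MDR cells after 72 h, 37 degrees C compound exposure. Medium: phenol-red-free DMEM, 10% FBS. Values from fitted concentration-response curves.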
* = called active by the depositor. An excerpt weighted towards active compounds, which were near 5.7% of everything screened. Unless noted, calls come from the whole dose curve; as a rule, active = well fitted curve in the direction sought with a large enough effect; inconclusive = small, poorly fitted or top-dose-only effect, or another doubt; inactive = no such curve, though single readings can be large; an effect the other way counts as inactive or inconclusive. Unless noted, % is set by controls: 0 for no effect and ±100 for the full control effect.

`COc1cccc(-c2ccc(CC[C@H]3O[C@H]4CC[C@H](CO)O[C@H]4C[C@H]3NS(C)(=O)=O)cc2)c1` gave PI4K2A inh -2.
For O=C(c1cc(Cl)c(=O)n(Cc2ccc(Cl)cc2)c1)N1CCOCC1 the results were Nrf2 block -6%, A549 tox -1%, KB-3-1 cytotox inactive, PI4K2A inh -8, Giardia killer -10 and KB-V1 cytotox 21µM*.
Screening COc1ccccc1NC(=O)c1ccc([N+](=O)[O-])o1 returned Nrf2 block -11%, A549 tox -7%, KB-3-1 cytotox inconclusive, PI4K2A inh -7, Giardia killer -96* and KB-V1 cytotox inactive.
`NS(=O)(=O)c1ccc(N=Nc2c[nH]c(=O)c(O)c2)cc1` gave Nrf2 block -21%, A549 tox 23µM*, KB-3-1 cytotox inactive, PI4K2A inh -62*, Giardia killer 4 and KB-V1 cytotox inactive.
CC(C)(C)c1nc2ccccc2c2nnc(SCC(=O)NCc3ccco3)n12 was read as Nrf2 block -28%, A549 tox -8%, KB-3-1 cytotox inactive, PI4K2A inh -6, Giardia killer -8 and KB-V1 cytotox 5.2µM*.
For CCN1CCCCC(NC(=O)c2cccc(C(F)(F)F)c2)C1=O (centres undefined) the results were PI4K2A inh 0.
For O=[N+]([O-])c1cc(Cl)ccc1N1CCN(c2cccc(C(F)(F)F)c2)CC1 the results were Nrf2 block inconclusive, A549 tox 0%, KB-3-1 cytotox inactive, PI4K2A inh 3, Giardia killer -12 and KB-V1 cytotox inconclusive.
`COC(=O)c1c(C)[nH]c(C(=O)OCC(=O)c2c(N)n(CC(C)C)c(=O)n(C)c2=O)c1C` gave Nrf2 block 15µM*, A549 tox -14%, KB-3-1 cytotox inconclusive, PI4K2A inh -3, Giardia killer 4 and KB-V1 cytotox inactive.
`O=C(CN1C(=O)C2(OCCCO2)c2ccccc21)NCc1ccccc1Cl` gave PI4K2A inh 7.
Cc1ccc(C(=O)c2cnc3cc4c(cc3c2S(=O)(=O)c2ccccc2)OCCO4)cc1 was read as Nrf2 block inconclusive, A549 tox 3%, KB-3-1 cytotox inconclusive, PI4K2A inh -3, Giardia killer -6 and KB-V1 cytotox 16µM*.
For CCOC(=O)N1CCN(C(=O)C[C@H]2C[C@@]3(C(=O)OC)C(=C[C@H](C(C)C)O[C@@H]3C3CC3)N(Cc3ccc(Cl)cc3Cl)C2=O)CC1 the results were PI4K2A inh -3.
Clc1cccc(Cl)c1C[n+]1ccc2ccccc2c1 was read as Nrf2 block 6.5µM*, A549 tox -3%, KB-3-1 cytotox inconclusive, PI4K2A inh 3, Giardia killer -2 and KB-V1 cytotox inactive.
`COC(=O)[C@@H](C)NC(=O)C(Cc1ccc2c(c1)OCO2)NC(C)=O` (some centres undefined) gave PI4K2A inh -1.
For O=C(O)c1cc2c(s1)-c1ccccc1CC2 the results were Nrf2 block -5%, A549 tox 2%, KB-3-1 cytotox inactive, PI4K2A inh 2, Giardia killer -10 and KB-V1 cytotox inactive.
`Cc1ccc(C(=O)Nc2ccc(S(=O)(=O)N3CCOCC3)cc2)cc1` gave Nrf2 block -4%, A549 tox 6%, KB-3-1 cytotox inactive, PI4K2A inh 0, Giardia killer 1 and KB-V1 cytotox inactive.
`Cc1cccc(NC(=S)N=Nc2c(O)[nH]c3ccccc23)c1` gave Nrf2 block inconclusive, A549 tox -18%, KB-3-1 cytotox inactive, PI4K2A inh -1, Giardia killer -10 and KB-V1 cytotox inactive.

Source: PubChem
